# Test results from the supplement of paper PMC6555819.
# Experiments:
# Test in all cases: PBM binding z-score (relative to random genomic background probes); higher = stronger binding; sequences stand for … in GC…GCGATTGACAGCGTAGAATGAAGG
# [1] = system: FXR:RXRa (NR concentration 270 nM, RXRa partner concentration 90 nM)
# How it was run: (§1)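 The probes on custom Agilent 4×180K protein-binding microarrays were double-stranded, with 34-nt variable regions bearing direct-repeat seeds, single-nucleotide variants, half-site ablations and random human genomic background sequences. Incubation lasted 1 h with ligand-free nuclear receptor dimers in PBS pH 7.4, 2% milk, 0.02% Triton X-100, 1 mM DTT, 0.2 mg/mL BSA and 0.4 mg/ml salmon testes DNA. Antibodies against each partner (one per run) detected bound dimers, and fluorescence scans were regression-normalized. Binding z-scores take the random background probes as reference.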
# [2] = system: LXRa:RXRa (NR concentration 270 nM, RXRa partner concentration 90 nM)
# How it was run: as §1
# [3] = system: LXRa homodimer (NR concentration 270 nM)
# How it was run: as §1
# [4] = system: LXRb:RXRa (NR concentration 270 nM, RXRa partner concentration 90 nM)
# How it was run: as §1
# [5] = system: LXRb homodimer (NR concentration 270 nM)
# How it was run: as §1
# [6] = system: PPARa:RXRa (NR concentration 270 nM, RXRa partner concentration 90 nM)
# How it was run: as §1
# [7] = system: PPARg:RXRa (NR concentration 180 nM, RXRa partner concentration 90 nM)
# How it was run: as §1
# [8] = system: PPARg:RXRa 270nM:90nM, anti-RXR (NR concentration 270 nM, RXRa partner concentration 90 nM)
# How it was run: as §1
# [9] = system: PPARg:RXRa 30nM:10nM, anti-RXR (NR concentration 30 nM, RXRa partner concentration 10 nM)
# How it was run: as §1
# [10] = system: PPARg:RXRa 90nM:30nM, anti-RXR (NR concentration 90 nM, RXRa partner concentration 30 nM)
# How it was run: as §1
sequence,measurement,setting,value
GTTACAGGGTCAGCTAGAGGCCAGAGTATGGAAA,PBM binding z-score,[1],4.39
same,PBM binding z-score,[2],3.18
same,PBM binding z-score,[3],-0.168
same,PBM binding z-score,[4],2.39
same,PBM binding z-score,[5],0.166
same,PBM binding z-score,[6],4.41
same,PBM binding z-score,[7],3.35
same,PBM binding z-score,[8],3.64
same,PBM binding z-score,[9],0.837
same,PBM binding z-score,[10],2.63
ATATGTAGGTTACATCCGGGTCAGTCAGGCTATG,PBM binding z-score,[1],1.08
same,PBM binding z-score,[2],2.95
same,PBM binding z-score,[3],0.519
same,PBM binding z-score,[4],1.74
same,PBM binding z-score,[5],0.572
same,PBM binding z-score,[6],3.66
same,PBM binding z-score,[7],5.53
same,PBM binding z-score,[8],4.69
same,PBM binding z-score,[9],2.14
same,PBM binding z-score,[10],3.86
CGTCCAAGGTCAGAGAGGTCAGTGGATGCCGAGT,PBM binding z-score,[1],6.14
same,PBM binding z-score,[2],5.17
same,PBM binding z-score,[3],3.43
same,PBM binding z-score,[4],4.38
same,PBM binding z-score,[5],0.285
same,PBM binding z-score,[6],4.94
same,PBM binding z-score,[7],3.46
same,PBM binding z-score,[8],4.26
same,PBM binding z-score,[9],1.09
same,PBM binding z-score,[10],2.58
CCTATTAGTTGACCATAAGGGCAATCGAAGCTCG,PBM binding z-score,[1],0.68
same,PBM binding z-score,[2],0.259
same,PBM binding z-score,[3],0.71
same,PBM binding z-score,[4],0.623
same,PBM binding z-score,[5],0.695
same,PBM binding z-score,[6],0.456
same,PBM binding z-score,[7],0.434
same,PBM binding z-score,[8],0.366
same,PBM binding z-score,[9],0.122
same,PBM binding z-score,[10],0.461
ATATGTGGGTTACATCCGGGTCATTCAGGCTATG,PBM binding z-score,[1],2.27
same,PBM binding z-score,[2],4.1
same,PBM binding z-score,[3],1.26
same,PBM binding z-score,[4],3.06
same,PBM binding z-score,[5],1.12
same,PBM binding z-score,[6],4.12
same,PBM binding z-score,[7],5.38
same,PBM binding z-score,[8],4.48
same,PBM binding z-score,[9],2.02
same,PBM binding z-score,[10],3.36
TCGAGTAGGTTAGTCGGGGCAGTCAGCCAACATA,PBM binding z-score,[1],0.0181
same,PBM binding z-score,[2],-0.31
same,PBM binding z-score,[3],-0.676
same,PBM binding z-score,[4],0.0169
same,PBM binding z-score,[5],-0.869
same,PBM binding z-score,[6],0.556
same,PBM binding z-score,[7],-0.388
same,PBM binding z-score,[8],0.946
same,PBM binding z-score,[9],0.987
same,PBM binding z-score,[10],0.955
TCTAGTTGGTCAAAGGTCACATACTCGAAATGCG,PBM binding z-score,[1],5.54
same,PBM binding z-score,[2],5.66
same,PBM binding z-score,[3],3.58
same,PBM binding z-score,[4],5.2
same,PBM binding z-score,[5],2.28
same,PBM binding z-score,[6],6.24
same,PBM binding z-score,[7],10.8
same,PBM binding z-score,[8],9.78
same,PBM binding z-score,[9],9.93
same,PBM binding z-score,[10],11.1
ATCTCTAGGTAACAAGTTCTGTGAAAGAGAGGAC,PBM binding z-score,[1],0.351
same,PBM binding z-score,[2],0.0214
same,PBM binding z-score,[3],0.142
same,PBM binding z-score,[4],0.0812
same,PBM binding z-score,[5],0.681
same,PBM binding z-score,[6],0.641
same,PBM binding z-score,[7],1.01
same,PBM binding z-score,[8],1.5
same,PBM binding z-score,[9],0.751
same,PBM binding z-score,[10],1.08
CCTATCAGTTGACCATAAGGGCAACCGAAGCTCG,PBM binding z-score,[1],0.965
same,PBM binding z-score,[2],0.314
same,PBM binding z-score,[3],0.218
same,PBM binding z-score,[4],0.583
same,PBM binding z-score,[5],0.56
same,PBM binding z-score,[6],0.693
same,PBM binding z-score,[7],0.456
same,PBM binding z-score,[8],0.233
same,PBM binding z-score,[9],-0.0186
same,PBM binding z-score,[10],0.0779
TCAGACTGGTGAAGGTAACTCAGGTACGCAGTCG,PBM binding z-score,[1],-0.62
same,PBM binding z-score,[2],0.98
same,PBM binding z-score,[3],-0.387
same,PBM binding z-score,[4],0.192
same,PBM binding z-score,[5],-1.07
same,PBM binding z-score,[6],0.467
same,PBM binding z-score,[7],0.185
same,PBM binding z-score,[8],1.29
same,PBM binding z-score,[9],2.82
same,PBM binding z-score,[10],1.98
CTACCAAGGTGAACAAGGTCGTTGAATACTATTC,PBM binding z-score,[1],1.52
same,PBM binding z-score,[2],1.23
same,PBM binding z-score,[3],0.0934
same,PBM binding z-score,[4],1.87
same,PBM binding z-score,[5],-0.659
same,PBM binding z-score,[6],2.68
same,PBM binding z-score,[7],1.19
same,PBM binding z-score,[8],1.39
same,PBM binding z-score,[9],0.333
same,PBM binding z-score,[10],0.702
AGAATGAGGTTATACGTAGATCAGGGAAGAAAGT,PBM binding z-score,[1],2.37
same,PBM binding z-score,[2],1.99
same,PBM binding z-score,[3],0.0175
same,PBM binding z-score,[4],1.7
same,PBM binding z-score,[5],0.71
same,PBM binding z-score,[6],3.18
same,PBM binding z-score,[7],2.1
same,PBM binding z-score,[8],2.02
same,PBM binding z-score,[9],0.854
same,PBM binding z-score,[10],1.48
CCGGACAGGTGAAAGGTAACTCAGTCTGGTACGC,PBM binding z-score,[1],0.736
same,PBM binding z-score,[2],0.472
same,PBM binding z-score,[3],-0.206
same,PBM binding z-score,[4],0.874
same,PBM binding z-score,[5],-0.858
same,PBM binding z-score,[6],3.17
same,PBM binding z-score,[7],4.79
same,PBM binding z-score,[8],5.2
same,PBM binding z-score,[9],3.2
same,PBM binding z-score,[10],5.45
ATCTCTAGGTAAGACTCAGTGCAGTGAAGAACGC,PBM binding z-score,[1],0.188
same,PBM binding z-score,[2],0.383
same,PBM binding z-score,[3],0.212
same,PBM binding z-score,[4],-0.0859
same,PBM binding z-score,[5],0.687
same,PBM binding z-score,[6],-0.163
same,PBM binding z-score,[7],-0.0807
same,PBM binding z-score,[8],0.0157
same,PBM binding z-score,[9],0.104
same,PBM binding z-score,[10],-0.0649
GCTAGCAGGCCATTTGGGTAACTCAATGACGGGC,PBM binding z-score,[1],-0.758
same,PBM binding z-score,[2],-0.699
same,PBM binding z-score,[3],-0.371
same,PBM binding z-score,[4],-0.899
same,PBM binding z-score,[5],-0.88
same,PBM binding z-score,[6],-0.267
same,PBM binding z-score,[7],0.519
same,PBM binding z-score,[8],-0.594
same,PBM binding z-score,[9],-0.844
same,PBM binding z-score,[10],-0.634
TGAATGAGGATATAAGATCAGGGAACGTTGCAAA,PBM binding z-score,[1],0.013
same,PBM binding z-score,[2],-0.248
same,PBM binding z-score,[3],-0.305
same,PBM binding z-score,[4],-0.404
same,PBM binding z-score,[5],-0.253
same,PBM binding z-score,[6],-0.127
same,PBM binding z-score,[7],0.623
same,PBM binding z-score,[8],0.286
same,PBM binding z-score,[9],0.757
same,PBM binding z-score,[10],0.775
ATATGTATGTTAAGGGTCATTCAGGTTGGTTCGC,PBM binding z-score,[1],4.05
same,PBM binding z-score,[2],4.15
same,PBM binding z-score,[3],3.41
same,PBM binding z-score,[4],4.46
same,PBM binding z-score,[5],1.5
same,PBM binding z-score,[6],5.66
same,PBM binding z-score,[7],8.29
same,PBM binding z-score,[8],7.83
same,PBM binding z-score,[9],8.13
same,PBM binding z-score,[10],8.7
GCTTGAAGATCAAGGTTAAGAAAGACTAAGCTAA,PBM binding z-score,[1],0.0422
same,PBM binding z-score,[2],0.502
same,PBM binding z-score,[3],-0.466
same,PBM binding z-score,[4],0.434
same,PBM binding z-score,[5],-0.944
same,PBM binding z-score,[6],1.44
same,PBM binding z-score,[7],0.0751
same,PBM binding z-score,[8],0.707
same,PBM binding z-score,[9],0.116
same,PBM binding z-score,[10],0.552
CCTTACGGGTCACTGACACGTTATAGCATTTGGA,PBM binding z-score,[1],5.87
same,PBM binding z-score,[2],3.87
same,PBM binding z-score,[3],0.355
same,PBM binding z-score,[4],3.38
same,PBM binding z-score,[5],0.0224
same,PBM binding z-score,[6],5.4
same,PBM binding z-score,[7],4.48
same,PBM binding z-score,[8],4.55
same,PBM binding z-score,[9],1.45
same,PBM binding z-score,[10],3.25
TTACCAAGGTGAAAGGTCGTTAATGCACGCCTTG,PBM binding z-score,[1],3.24
same,PBM binding z-score,[2],2.77
same,PBM binding z-score,[3],0.376
same,PBM binding z-score,[4],2.71
same,PBM binding z-score,[5],-0.461
same,PBM binding z-score,[6],5.24
same,PBM binding z-score,[7],8.59
same,PBM binding z-score,[8],7.35
same,PBM binding z-score,[9],6.74
same,PBM binding z-score,[10],7.85
GTACCAAGGCGAATAGGTCGTTGATGAGTAGGCG,PBM binding z-score,[1],-0.145
same,PBM binding z-score,[2],-0.392
same,PBM binding z-score,[3],-0.286
same,PBM binding z-score,[4],-0.382
same,PBM binding z-score,[5],-0.895
same,PBM binding z-score,[6],0.351
same,PBM binding z-score,[7],0.461
same,PBM binding z-score,[8],-0.0926
same,PBM binding z-score,[9],-0.512
same,PBM binding z-score,[10],-0.516
TCATATAGGTACACAGGTGAAAGTCCGTAAGTTA,PBM binding z-score,[1],0.94
same,PBM binding z-score,[2],1.1
same,PBM binding z-score,[3],0.566
same,PBM binding z-score,[4],1.09
same,PBM binding z-score,[5],0.0342
same,PBM binding z-score,[6],1.94
same,PBM binding z-score,[7],2.32
same,PBM binding z-score,[8],3.69
same,PBM binding z-score,[9],4.18
same,PBM binding z-score,[10],4.15
CCTATCAGGCCAATCTGGGTCACTCAAGGCTTGA,PBM binding z-score,[1],0.68
same,PBM binding z-score,[2],1.71
same,PBM binding z-score,[3],-0.155
same,PBM binding z-score,[4],1.02
same,PBM binding z-score,[5],0.106
same,PBM binding z-score,[6],3.29
same,PBM binding z-score,[7],2.26
same,PBM binding z-score,[8],2.47
same,PBM binding z-score,[9],0.43
same,PBM binding z-score,[10],1.76
CAAACTAGGTCACCGGAAGGTCAAGGTCCGCATG,PBM binding z-score,[1],5.96
same,PBM binding z-score,[2],5.56
same,PBM binding z-score,[3],3.66
same,PBM binding z-score,[4],4.58
same,PBM binding z-score,[5],0.998
same,PBM binding z-score,[6],5.83
same,PBM binding z-score,[7],9.82
same,PBM binding z-score,[8],7.78
same,PBM binding z-score,[9],5.66
same,PBM binding z-score,[10],8.09
